Values without a mark were called inactive. Results filed as inconclusive are left out. Calls of active or inactive are those of the source. Unless noted, calls follow the shape of the dose curve; as a rule, active = well fitted curve in the direction sought with a large enough effect; inconclusive = small, poorly fitted or top-dose-only effect, or another doubt; inactive = no such curve, though single readings can be large; an effect the other way counts as inactive or inconclusive.

We go through six molecules from PubChem BioAssay (NCATS).

For test [1], the target named is Lysosomal acid glucosylceramidase (Homo sapiens) (UniProt P04062). The test is described as follows: Glucocerebrosidase-p2 (AID 348; in the data active = potency below about 10 µM; also: potency is read from the fitted curve at half-maximal effect). The settings on record: purified GBA, blue fluorogenic substrate, 40 min. The gist of the method:
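Normal human glucocerebrosidase (0.2 nM) with blue fluorogenic substrate (80 uM final) in citrate/phosphate pH 5.9 with 10mM sodium taurocholate, 0.01% tween-20; 40 min RT, NaOH/glycine stop; fluorescence Ex 365/Em 440; AC50 from a titration from 0.6 nM upwards.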

Test [2] in a line: AP1 Signaling Pathway (AID 357; active = well fitted curve in either direction with a large enough effect, not every such curve was filed as active; also: % is scaled to controls: 0 for no effect and ±100 for the full control effect). Conditions: ME-180 AP-1-bla reporter, EGF-induced, beta-lactamase ratio, 5 h; at 7.69 µM (top of the series) unless noted. The gist of the method:
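ME-180 cells with beta-lactamase reporter under AP-1 response element, stimulated with EC50 EGF; compounds tested in titration series, 5 h at 37 °C. CCF4 substrate added 2.5 h at room temperature; 460/530 nm emission ratio gave %activity and AC50.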

Test [3] addresses Cytochrome P450 1A2 (Homo sapiens) (UniProt P05177). The test is described as follows: p450-cyp1a2 (AID 410; calls by dose curve; also: potency is read from the fitted curve at half-maximal effect). The settings on record: recombinant CYP1A2, luciferin-ME demethylation, luminescence; series mostly up to 57 µM. The gist of the method:
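O-Demethylation of luciferin 6' methyl ether by human CYP1A2 is monitored as luciferase luminescence. Substrate sits at Km (100uM); enzyme is 20nM. Values are scaled to 57 uM furafylline as maximal inhibition.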

Test [4] is described as follows: NFAT Signaling Pathway (AID 444; active = well fitted curve in either direction with a large enough effect, not every such curve was filed as active;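 also: carbachol stimulus at about its EC50 of 1 µM final; % is scaled to controls: 0 for no effect and ±100 for the full control effect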). Conditions: Jurkat NFAT-bla M1, carbachol, beta-lactamase ratio, 5 h; at 7.69 µM (top of the series) unless noted. The gist of the method:
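Jurkat cells with NFAT-driven β-lactamase reporter and co-expressed M1 receptor, stimulated with carbachol (final 1 uM, ~EC50), compound titration, 5 h at 37 °C. CCF4 loaded 1 h at RT; 460/530 nm ratio gave %activity and AC50.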

Test [5] in a line: Stat Signaling Pathway (AID 446; active = well fitted curve in either direction with a large enough effect, not every such curve was filed as active;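 also: ME-180 cervical cancer cells given 40 pM IL-6 alongside compound; SIE-controlled beta-lactamase reporter measured as 460/530 nm FRET emission ratio; % is scaled to controls: 0 for no effect and ±100 for the full control effect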). The settings on record: ME-180 (cervical carcinoma) SIE beta-lactamase reporter, IL-6 stimulated, 5 h; at 7.69 µM (top of the series) unless noted. Summed up: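 Overnight-plated ME-180 cells bearing a STAT Inducible Element beta-lactamase reporter; 5 h co-exposure to compound and 40 pM IL-6; values normalized to 300 pM IL-6 and 125 nM JAK inhibitor controls.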
In test [6] the target is Glucocorticoid receptor (Homo sapiens) (UniProt P04150). The test is described as follows: GR-GFP Redistribution (AID 450;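 active = compounds whose dose series gives a full or clear partial fitted curve of increased nuclear translocation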; also: potency is read from the fitted curve at half-maximal effect). Conditions: U2OS GR-GFP nuclear translocation, laser cytometry, 2 h.
Glucocorticoid receptor (Homo sapiens), sequence (P04150 whole entry, looked up): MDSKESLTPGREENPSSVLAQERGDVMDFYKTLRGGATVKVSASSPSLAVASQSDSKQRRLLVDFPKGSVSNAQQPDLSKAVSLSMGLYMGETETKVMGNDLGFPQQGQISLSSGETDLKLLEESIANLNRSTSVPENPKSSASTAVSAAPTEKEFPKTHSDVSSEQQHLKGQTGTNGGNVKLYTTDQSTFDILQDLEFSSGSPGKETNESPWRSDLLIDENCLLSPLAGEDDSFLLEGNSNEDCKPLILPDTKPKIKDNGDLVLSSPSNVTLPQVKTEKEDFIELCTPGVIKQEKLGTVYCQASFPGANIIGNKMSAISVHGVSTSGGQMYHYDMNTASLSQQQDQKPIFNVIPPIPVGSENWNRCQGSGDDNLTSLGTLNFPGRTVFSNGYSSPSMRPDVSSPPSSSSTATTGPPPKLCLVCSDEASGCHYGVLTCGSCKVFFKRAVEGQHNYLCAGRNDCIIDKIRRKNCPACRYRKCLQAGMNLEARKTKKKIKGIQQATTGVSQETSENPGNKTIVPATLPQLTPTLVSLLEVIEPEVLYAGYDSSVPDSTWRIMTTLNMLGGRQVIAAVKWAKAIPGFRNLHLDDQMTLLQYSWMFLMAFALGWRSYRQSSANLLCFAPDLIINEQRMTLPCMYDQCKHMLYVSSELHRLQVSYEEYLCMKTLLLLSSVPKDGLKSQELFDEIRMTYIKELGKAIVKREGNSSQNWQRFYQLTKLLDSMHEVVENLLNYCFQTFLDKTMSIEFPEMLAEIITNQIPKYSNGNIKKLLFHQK
Test [7] has the same target. The test can be described thus: GR-EFC Redistribution (AID 451; calls by dose curve; also: potency is read from the fitted curve at half-maximal effect). Conditions: CHO-K1 GR-EFC translocation, beta-gal luminescence, 2 h. Summed up:
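CHO-K1 cells expressing nuclear EA and GR-ED fragments of b-gal; compounds titrated up to 46 uM final, 2 h at 37 C. GR nuclear translocation read as complemented b-gal luminescence after 1 h RT detection.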

The target of test [8] is Mitogen-activated protein kinase 10 (Mus musculus) (UniProt Q61831). The test is described as follows: JNK3 AlphaScreen Assay (AID 530; active = well fitted curve in either direction with a large enough effect, not every such curve was filed as active;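 also: kinase came from lysate of stimulated human HepG2 cells; signal reports phosphorylation of biotinylated GST-cJun 1-79 at Ser73 with 10 µM ATP; % is scaled to controls: 0 for no effect and ±100 for the full control effect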). Conditions: JNK3 lysate, c-Jun phosphorylation; series mostly up to 57.1 µM. The gist of the method: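 Activity was read by AlphaScreen after JNK3-containing HepG2 lysate (cytokine pre-activated) phosphorylated biotinylated GST-cJun with 10 uM ATP at room temperature. Phospho-Ser73 cJun antibody with Protein-A acceptor beads provided detection.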
Background: Alpha assays give light when donor and acceptor beads are brought close together.

For test [9], the target named is Cytochrome P450 3A4 (Homo sapiens) (UniProt P08684). The test can be described thus: qHTS Assay for Activators of Cytochrome P450 3A4 (AID 885). Also: nearly all actives have a fitted effect of over 65% in size. The settings on record: recombinant CYP3A4, Luciferin-PPXE luminescence, 60 min; series mostly up to 57.1 µM. The gist of the method: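 Using 20nM recombinant human CYP3A4 in potassium phosphate (200mM), substrate Luciferin-PPXE at 25uM, luminescent luciferin detection followed a 60-min RT NADPH reaction; data scaled to 57 uM ketoconazole.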
Cytochrome P450 3A4 (Homo sapiens), sequence (P08684 whole entry, looked up): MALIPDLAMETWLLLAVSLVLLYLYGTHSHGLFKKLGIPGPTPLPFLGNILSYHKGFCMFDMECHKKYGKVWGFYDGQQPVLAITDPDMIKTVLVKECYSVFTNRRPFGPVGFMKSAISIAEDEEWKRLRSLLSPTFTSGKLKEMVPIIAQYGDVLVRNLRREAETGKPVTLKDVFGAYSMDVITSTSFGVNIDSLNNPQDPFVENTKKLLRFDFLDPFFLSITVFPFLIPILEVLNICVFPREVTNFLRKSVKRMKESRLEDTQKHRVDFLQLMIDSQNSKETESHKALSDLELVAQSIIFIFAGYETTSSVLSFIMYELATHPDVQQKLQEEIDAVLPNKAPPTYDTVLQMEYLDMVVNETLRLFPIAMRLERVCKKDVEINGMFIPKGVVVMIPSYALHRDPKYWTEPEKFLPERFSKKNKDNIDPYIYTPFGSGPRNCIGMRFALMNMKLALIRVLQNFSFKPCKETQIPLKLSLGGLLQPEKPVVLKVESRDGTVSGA
(In qHTS, concentration-response curves come from the screen itself.)

Test [10] addresses Dual specificity protein kinase CLK4 (Homo sapiens) (UniProt Q9HAZ1). The test is described as follows: qHTS Assay for Inhibitors of CDC-like Kinase 4 (Kinase-Glo Assay) (AID 1770). Also: nearly all actives have a fitted effect of over 65% in size. Also: potency is read from the fitted curve at half-maximal effect. The settings on record: recombinant Clk4, Kinase-Glo ATP depletion luminescence; series mostly up to 66.7 µM. Summed up: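 Substrate mix (RS peptide 100 uM, ATP 1 uM) dispensed, compound pinned in, then Clk4 added to 25 nM final. Incubated 4.5 h at RT; Kinase-Glo reagent added, luminescence read after 5 min.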

Test [11] shares this target. The test is described as follows: qHTS Assay for Inhibitors of CDC-like Kinase 4 (ADP-Glo Assay) (AID 1771). Also: nearly all actives have a fitted effect of over 70% in size. Also: potency is read from the fitted curve at half-maximal effect. The settings on record: recombinant CLK4, ADP-Glo luminescence; series mostly up to 80 µM. The gist of the method:
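Compounds are pin-transferred onto substrate mix (100 uM RS peptide, 1 uM ATP), then 25 nM Clk4 is added. After 1 hr at room temperature, ADP-Glo reagent runs 45 min, detection reagent 30 min, then luminescence is read.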

The target is the same in test [12]. The test can be described thus: qHTS Assay for Inhibitors of CDC-like Kinase 4 (ADP-FP Assay) (AID 1795). Also: nearly all actives have a fitted effect of over 60% in size. Also: potency is read from the fitted curve at half-maximal effect. The settings on record: Transcreener ADP fluorescence polarization; series mostly up to 50 µM. Summed up:
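Clk4 6.25 nM; RS peptide 100 uM; ATP 1 uM; 25 mM Tris pH 7.5, 10 mM MgCl2; 1 h reaction. ADP detected via antibody/orange tracer FP displacement; TG003 positive control.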

Test [13] concerns the target Ubiquitin carboxyl-terminal hydrolase 1 (Homo sapiens) (UniProt O94782). The test can be described thus: Inhibitors of USP1/UAF1: Pilot qHTS (AID 504865).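 Also: rhodamine fluorescence freed from ubiquitin-rhodamine substrate followed over time; top concentration of the series differs between compounds; % is scaled to controls: 0 for no effect and ±100 for the full control effect; nearly all actives have a fitted effect of over 35% in size.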 Conditions: purified USP1/UAF1, Ub-rhodamine cleavage fluorescence; series mostly up to 54.9 µM. Summed up: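 In 50mM HEPES pH 7.8 containing 0.5mM EDTA, 1mM TCEP, 0.1 mg/ml BSA and 0.01% Tween-20, 1nM USP1/UAF1 is exposed to compound for 15 min, then Ub-Rho (150nM final) is added and fluorescence is read over time.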

Test [14] in a line: Primary qHTS for small molecule stabilizers of the endoplasmic reticulum resident proteome: Secreted ER Calcium Modulated Protein (SERCaMP) assay (AID 1508630). Also: % is scaled to controls: 0 for no effect and ±100 for the full control effect. The settings on record: SH-SY5Y GLuc-SERCaMP (Gaussia luciferase released on ER calcium loss) secretion, thapsigargin, luminescence; series mostly up to 38.4 µM. The gist of the method: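 The SH-SY5Y reporter protocol was run at 3 concentrations up to 38.3 uM (primary) or 11 concentrations (follow-up): 16 h compound, 100 nM thapsigargin for 4 h, then extracellular luciferase luminescence.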

Test [15] has as its target 3',5'-cyclic-AMP phosphodiesterase 4B (Homo sapiens) (UniProt Q07343). The test can be described thus: qHTS Assay for Inhibitors of PDE-IV (AID 607; active = well fitted activation curve with a large enough effect in the main read-out, with a control signal flat, not every such curve was filed as active; also: % of control where 0% means no effect). Conditions: HEK293 ACTOne CNG channel cells, membrane potential fluorescence; series mostly up to 22.9 µM. Summed up: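 Live HEK293 cells with a modified cyclic nucleotide-gated (CNG) channel report intracellular cAMP via membrane-potential dye fluorescence (ex 535/em 590 nm). Endogenous PDE-IV was targeted. Compounds were tested at up to 22.9 uM final; RO 20-1724 100 uM served as control.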

The target of test [16] is Cytochrome P450 3A4 (Homo sapiens) (UniProt P08684). The test is described as follows: qHTS Assay for Inhibitors and Substrates of Cytochrome P450 3A4 (AID 884). Also: potency is read from the fitted curve at half-maximal effect; nearly all actives have a fitted effect of over 50% in size. Conditions: recombinant CYP3A4, Luciferin-PPXE luminescence; series mostly up to 57.1 µM. Summed up:
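Luminescent readout of luciferin produced by CYP3A4 (20 nM) dealkylation of Luciferin-PPXE, 25 uM (its KM). NADPH-driven reaction ran 60 min at RT after 10 min compound preincubation; data scaled to 57 uM ketoconazole as 100% inhibition.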

Lysosomal acid glucosylceramidase (Homo sapiens), sequence (P04062 whole entry, looked up): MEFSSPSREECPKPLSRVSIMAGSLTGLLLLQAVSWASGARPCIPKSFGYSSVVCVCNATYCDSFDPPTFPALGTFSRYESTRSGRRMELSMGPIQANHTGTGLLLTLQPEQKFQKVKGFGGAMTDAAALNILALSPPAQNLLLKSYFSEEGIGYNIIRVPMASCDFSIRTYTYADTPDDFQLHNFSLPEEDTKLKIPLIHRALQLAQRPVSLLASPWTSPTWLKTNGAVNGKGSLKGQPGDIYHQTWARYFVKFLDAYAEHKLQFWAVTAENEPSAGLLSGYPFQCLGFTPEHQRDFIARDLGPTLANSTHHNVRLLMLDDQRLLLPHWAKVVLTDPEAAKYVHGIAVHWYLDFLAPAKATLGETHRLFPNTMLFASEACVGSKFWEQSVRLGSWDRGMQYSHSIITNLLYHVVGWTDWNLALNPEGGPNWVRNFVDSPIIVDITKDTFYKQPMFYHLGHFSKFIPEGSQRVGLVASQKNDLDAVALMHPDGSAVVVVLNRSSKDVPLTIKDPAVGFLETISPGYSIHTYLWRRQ
Ubiquitin carboxyl-terminal hydrolase 1 (Homo sapiens), sequence (O94782 whole entry, looked up): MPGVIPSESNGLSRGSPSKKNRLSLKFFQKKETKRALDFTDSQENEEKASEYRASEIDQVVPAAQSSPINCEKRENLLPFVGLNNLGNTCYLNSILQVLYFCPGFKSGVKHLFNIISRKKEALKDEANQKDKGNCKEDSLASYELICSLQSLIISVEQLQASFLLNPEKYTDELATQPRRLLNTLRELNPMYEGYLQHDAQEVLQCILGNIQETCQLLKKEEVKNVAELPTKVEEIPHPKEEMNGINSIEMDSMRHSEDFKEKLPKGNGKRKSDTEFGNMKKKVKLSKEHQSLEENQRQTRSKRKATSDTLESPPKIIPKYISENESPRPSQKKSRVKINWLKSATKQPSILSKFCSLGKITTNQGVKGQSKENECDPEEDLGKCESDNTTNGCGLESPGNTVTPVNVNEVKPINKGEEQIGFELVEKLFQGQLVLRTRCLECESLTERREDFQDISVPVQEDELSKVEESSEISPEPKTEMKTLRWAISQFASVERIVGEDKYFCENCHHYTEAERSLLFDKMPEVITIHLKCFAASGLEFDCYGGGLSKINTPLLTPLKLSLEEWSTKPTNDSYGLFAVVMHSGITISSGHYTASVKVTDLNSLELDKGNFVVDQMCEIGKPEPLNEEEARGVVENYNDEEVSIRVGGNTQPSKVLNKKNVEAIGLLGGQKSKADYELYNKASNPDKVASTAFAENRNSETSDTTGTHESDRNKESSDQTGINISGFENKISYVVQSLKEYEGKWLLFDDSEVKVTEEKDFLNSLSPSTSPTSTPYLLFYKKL
Cytochrome P450 1A2 (Homo sapiens), sequence (P05177 whole entry, looked up): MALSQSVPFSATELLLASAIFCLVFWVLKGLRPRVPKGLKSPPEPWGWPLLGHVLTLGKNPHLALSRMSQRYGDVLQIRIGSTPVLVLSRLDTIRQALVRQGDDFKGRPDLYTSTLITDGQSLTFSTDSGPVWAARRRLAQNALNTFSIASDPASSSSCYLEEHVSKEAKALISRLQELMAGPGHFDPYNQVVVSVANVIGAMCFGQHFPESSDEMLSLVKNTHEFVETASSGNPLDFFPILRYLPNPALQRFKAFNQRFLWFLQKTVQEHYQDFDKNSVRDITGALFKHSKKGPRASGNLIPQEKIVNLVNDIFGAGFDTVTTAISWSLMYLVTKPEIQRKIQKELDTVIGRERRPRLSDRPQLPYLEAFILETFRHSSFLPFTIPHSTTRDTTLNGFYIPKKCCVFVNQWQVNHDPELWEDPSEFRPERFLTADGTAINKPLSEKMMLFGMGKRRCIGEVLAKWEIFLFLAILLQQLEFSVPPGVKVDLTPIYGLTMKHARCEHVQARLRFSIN
Dual specificity protein kinase CLK4 (Homo sapiens), sequence (Q9HAZ1 whole entry, looked up): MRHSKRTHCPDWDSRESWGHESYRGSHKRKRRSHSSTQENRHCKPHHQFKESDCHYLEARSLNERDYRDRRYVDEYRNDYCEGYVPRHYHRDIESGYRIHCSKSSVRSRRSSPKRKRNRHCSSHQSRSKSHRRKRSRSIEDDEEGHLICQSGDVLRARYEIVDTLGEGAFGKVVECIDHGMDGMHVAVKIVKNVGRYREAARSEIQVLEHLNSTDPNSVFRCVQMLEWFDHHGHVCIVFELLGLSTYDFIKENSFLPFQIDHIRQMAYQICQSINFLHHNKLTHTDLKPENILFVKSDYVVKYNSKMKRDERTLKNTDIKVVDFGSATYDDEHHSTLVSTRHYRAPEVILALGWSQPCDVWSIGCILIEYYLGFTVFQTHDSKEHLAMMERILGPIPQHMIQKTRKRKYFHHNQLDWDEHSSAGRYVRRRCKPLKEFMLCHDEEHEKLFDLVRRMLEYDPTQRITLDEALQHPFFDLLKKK
3',5'-cyclic-AMP phosphodiesterase 4B (Homo sapiens), sequence (Q07343 whole entry, looked up): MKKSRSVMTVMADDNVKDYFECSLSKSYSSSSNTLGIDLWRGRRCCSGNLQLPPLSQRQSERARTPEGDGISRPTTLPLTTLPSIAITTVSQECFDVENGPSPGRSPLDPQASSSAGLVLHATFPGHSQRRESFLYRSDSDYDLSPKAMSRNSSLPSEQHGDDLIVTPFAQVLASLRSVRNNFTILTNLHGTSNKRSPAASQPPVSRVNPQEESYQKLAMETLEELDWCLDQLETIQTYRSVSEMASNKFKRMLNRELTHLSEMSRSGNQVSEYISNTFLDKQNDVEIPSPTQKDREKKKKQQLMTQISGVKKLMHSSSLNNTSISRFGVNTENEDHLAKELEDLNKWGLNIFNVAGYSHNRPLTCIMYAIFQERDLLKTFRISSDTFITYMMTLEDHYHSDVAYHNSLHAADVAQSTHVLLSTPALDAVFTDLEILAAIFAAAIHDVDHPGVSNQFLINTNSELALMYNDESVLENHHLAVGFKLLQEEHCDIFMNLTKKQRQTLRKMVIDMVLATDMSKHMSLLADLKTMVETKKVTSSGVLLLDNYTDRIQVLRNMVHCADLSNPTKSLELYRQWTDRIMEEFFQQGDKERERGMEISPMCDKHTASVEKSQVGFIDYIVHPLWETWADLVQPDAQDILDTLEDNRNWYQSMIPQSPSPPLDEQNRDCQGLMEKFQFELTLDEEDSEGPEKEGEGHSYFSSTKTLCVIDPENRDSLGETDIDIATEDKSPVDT

As for `COCCn1c(=O)c(-c2cccs2)nc2cnc(OC)nc21`, the Potency in test [1] was > 11.4 µM; in [3], 2.51 µM (active); in test [6], > 9.22 µM; in test [7], > 46 µM. Also, the activity change, negative = inhibition in test [2] was 6.04%; in test [4] it was 15.6%. Further, the activity, negative = inhibition in [5] was 6.32%. The Potency result in test [8], in test [9], in test [10], in test [11], in test [12] and in [13] was “inactive” throughout. Further, in test [14], the outcome was inactive.
Regarding `COc1cccc(-c2nccc(NCc3cccnc3)n2)c1`, the Potency was > 11.4 µM in test [1]; 0.158 µM (active) in test [3]; > 46 µM in test [6]; > 46 µM in test [7]; 1.26 µM (active) in [16]; 7.08 µM (active) in [10]. The values for the Potency in [11] and in [12] were 7.08 µM (active) and 6.31 µM (active), respectively. Moreover, the activity change, negative = inhibition is -20.9% in [2] and 8.95% in test [4]. The activity, negative = inhibition in [5] is -2.24%. Further, the Potency result in [15], in [9] and in test [13] was “inactive” in each case. For the same molecule, in [14], the result was inactive.
In the case of `COCCn1c(=O)c(-c2cccc(Cl)c2)nc2cncnc21`, the Potency is > 11.4 µM in test [1], 0.631 µM (active) in test [3], > 9.22 µM in [6] and > 46 µM in test [7]. In addition, the activity change, negative = inhibition is -9.58% in test [2] and 12.1% in test [4]. The activity, negative = inhibition in test [5] is -4.06%. Besides, the Potency entry in test [8], in [15], in test [9], in [10], in [11] and in test [12] was “inactive” in each case. Further, the Potency result in [13] was “inactive”. Also, the outcome in test [14] was inactive.
In the case of `O=c1c(CCc2ccccc2)nc2cnc(N3CCOCC3)nc2n1CCc1ccccc1`, the Potency in [1] is > 11.4 µM; in test [3], 25.1 µM (active); in test [6], > 9.22 µM; in [7], > 46 µM. Moreover, the activity change, negative = inhibition in [2] was 0.172%; in test [4], 6.88%. The activity, negative = inhibition in test [5] was -4.94%. Moreover, the Potency result in [8], in [10], in test [11], in [12] and in [13] was “inactive” each time. In addition, the outcome in test [14] was inactive.
In the case of `CS(=O)(=O)Nc1cccc(-c2cncnc2NCc2ccccc2)c1`, the Potency was > 11.4 µM in test [1]; 25.1 µM (active) in test [3]; > 46 µM in test [6]; > 46 µM in test [7]; 0.631 µM (active) in test [16]. Besides, the activity change, negative = inhibition is -1.31% in test [2] and 3.36% in test [4]. Besides, in test [5], the activity, negative = inhibition was -2.08%. In addition, the Potency result in test [8], in test [9], in [10], in test [11], in test [12] and in test [13] was “inactive” in each case. Besides, the outcome in [14] was inactive.
As to `Cc1ccccc1-c1nc(NC2CC2)c2ccccc2n1`, the Potency in test [1] was 1.17 µM (active); in test [3], 0.501 µM (active); in test [6] it was > 46 µM; in test [7], > 46 µM; in test [16], 3.98 µM (active); in test [10], 12.6 µM (active). Further, the Potency in test [11] is 11.2 µM (active); in test [12], 10 µM (active). In addition, the figures for the activity change, negative = inhibition in test [2] and in test [4] were 17.6% and -19.1%, respectively. Also, the activity, negative = inhibition in test [5] was -0.286%. Further, the Potency result in test [8], in test [9] and in test [13] was “inactive” each time. Further, the result in test [14] was inactive.
